Screening results from PubChem.
Most compounds without a hit are left out; they make up all but 4.6% or so of the library.
PNC inhibitor = High Content Assay for Compounds that inhibit the Assembly of the Perinucleolar Compartment | PC3M PTB-GFP, PNC prevalence imaging, 16 h; active compounds read low | activity change (PNC), negative = inhibition, % at 10 µM | hit rate 3.1% among 140,000 | AID 2417, 2010;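 active = readout at or below -70, meaning at least 70% loss of cells showing the perinucleolar compartment, a nuclear body marking cancer cells; inconclusive = readout between -30 and a set limit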
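PC3M cells stably expressing PTB-GFP, 750–1000 cells/well, treated 16 h at 37 °C with compound (23 nl of library stock), in duplicate. After paraformaldehyde fixation and Hoechst stain, imaged at 20x; PNC prevalence scored by image analysis.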
Tau fibril ThT = qHTS for Inhibitors of Tau Fibril Formation, Thioflavin T Binding; Microtubule-associated protein tau (Homo sapiens), P10636; hit rate 2.1% among 270,000; Potency, µM (top dose mostly 57.4 µM), hits mostly inhibitors; recombinant tau K18 P301L, heparin-induced fibrillization, ThT fluorescence; note: nearly all actives have a fitted effect of over 55% in size
Target sequence (P10636 561-689 P618L limits assumed): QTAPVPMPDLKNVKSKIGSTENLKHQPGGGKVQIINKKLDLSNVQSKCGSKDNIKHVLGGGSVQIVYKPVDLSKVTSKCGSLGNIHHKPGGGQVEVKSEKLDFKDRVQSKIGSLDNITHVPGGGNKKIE
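K18 P301L tau (15 uM + 0.24 uM Alexa 594-tagged), heparin 20 uM, NaOAc pH 7, 6 h 37 C; ThT 30 uM, 1 h RT, ex 450/em 510 nm.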
TR SRC2 fluor cs = Total Fluorescence Counterscreen for Inhibitors of the Interaction of Thyroid Hormone Receptor and Steroid Receptor Coregulator 2 | TRb/SRC2 Texas Red total fluorescence interference | Potency, µM (highest dose often 106 µM) | hit rate 0.29% among 280,000; active = well fitted curve in either direction with a large enough effect; inconclusive = small, poorly fitted or top-dose-only effect
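Human TRβ ligand-binding domain (0.6 uM) and Texas Red SRC2 peptide (20 nM) in Tris buffer with 1 uM T3 and 5% DMSO were incubated with pinned compound for 5 hr at ambient temperature. Total fluorescence was computed as S + 2P (555/632 nm).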
Tau FP inhib = qHTS for Inhibitors of Tau Fibril Formation, Fluorescence Polarization; Microtubule-associated protein tau (Homo sapiens), P10636; K18 P301L tau heparin fibrillization, Alexa594 FP, 6 h; Potency, µM (top dose mostly 57.7 µM), most hits filed as inhibitors; hit rate 0.39% among 280,000; note: nearly all actives have a fitted effect of over 55% in size
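Human K18 P301L fragment (15 uM unlabeled plus 0.24 uM Alexa 594-labeled) in 100 mM sodium acetate pH 7 with compound, aggregation induced by 20 uM heparin for 6 hr at 37 C. ThT (30 uM) added for 1 hr, then Alexa 594 FP read.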
TRb SRC2 PPI = qHTS for Inhibitors of the Interaction of Thyroid Hormone Receptor and Steroid Receptor Coregulator 2. hit rate 0.065% among 280,000. Thyroid hormone receptor beta (Homo sapiens), P10828. TRbeta-SRC2 peptide binding, fluorescence polarization; receptor liganded with 1 µM T3. Potency, µM (doses to about 106 µM), hits mostly inhibitors; note: nearly all actives have a fitted effect of over 50% in size
Target sequence (P10828 whole entry, looked up): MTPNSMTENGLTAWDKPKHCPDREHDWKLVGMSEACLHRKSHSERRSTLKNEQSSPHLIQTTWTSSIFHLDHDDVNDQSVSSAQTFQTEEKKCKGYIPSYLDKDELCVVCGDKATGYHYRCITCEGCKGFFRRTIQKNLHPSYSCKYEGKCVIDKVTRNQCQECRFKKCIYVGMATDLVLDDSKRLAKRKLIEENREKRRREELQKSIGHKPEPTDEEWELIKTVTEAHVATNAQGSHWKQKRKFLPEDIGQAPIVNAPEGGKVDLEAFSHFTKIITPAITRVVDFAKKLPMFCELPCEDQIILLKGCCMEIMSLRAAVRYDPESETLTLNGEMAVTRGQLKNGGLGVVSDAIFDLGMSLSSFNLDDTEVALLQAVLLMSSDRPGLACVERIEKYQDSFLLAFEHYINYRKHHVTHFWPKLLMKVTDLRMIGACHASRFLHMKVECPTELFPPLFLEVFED
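Read-out is fluorescence polarization (555 nm excitation, 632 nm emission) of a Texas Red SRC2 coactivator peptide; loss of signal reflects blocked binding to human TRb ligand-binding domain in the presence of 1 uM T3.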
Tau fluor cs = Counterscreen qHTS for Inhibitors of Tau Fibril Formation, Fluorescence Polarization; tau K18 P301L Alexa594 fluorescence, heparin fibrillization; Potency, µM (highest dose often 57.7 µM); hit rate 0.93% among 280,000; note: nearly all actives have a fitted effect of over 55% in size
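Human tau K18 P301L (15 uM unlabeled, 0.24 uM Alexa 594-labeled) in 100 mM sodium acetate pH 7 with 20 uM heparin, 6 hr at 37 C. ThT 30 uM added, 1 hr ambient; Alexa 594 FP and total fluorescence read at 555/632 nm.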
Numbers stand for hits; n = inactive; u = inconclusive; x = no result shown; [ ] = remark or other dose. Unless noted, calls come from the whole dose curve; as a rule, active = well fitted curve in the direction sought with a large enough effect; inconclusive = small, poorly fitted or top-dose-only effect, or another doubt; inactive = no such curve, though single readings can be large; an effect the other way counts as inactive or inconclusive.

SMILES | PNC inhibitor | Tau fibril ThT | TR SRC2 fluor cs | Tau FP inhib | TRb SRC2 PPI | Tau fluor cs
CC(C)c1ccc(N2C(=O)NC(=O)/C(=C/C=C/c3ccco3)C2=O)cc1 | n | 14µM | n | 14µM | n | n
CCCCN1C(=O)/C(=C\c2ccco2)C(=O)N(CCc2ccccc2)C1=O | n | u | 28µM[fluorescent] | n | u | n
O=c1[nH]c(=O)n(Cc2ccco2)c(O)c1C=NCCN1CCOCC1 | n | n | n | n | n | n
C=C1C(=O)O[C@@H]2C[C@@H](C)[C@H]3C=CC(=O)[C@]3(O)C[C@@H]12 | x | 16µM | n | u | n | n
CCOc1ccc(N2C(=O)NC(=O)/C(=C\c3ccccc3[N+](=O)[O-])C2=O)cc1 | x | u | n | n | n | n
CCCCN1C(=O)/C(=C/C=C/c2ccco2)C(=O)NC1=S | -88 | 16µM | n | u | u | n
CCc1ccc(N2C(=O)NC(=O)/C(=C\C=C\c3ccco3)C2=O)cc1 | x | 10µM | n | 13µM | n | n
CCc1ccc(N2NC(=O)/C(=C/C=C/c3ccco3)C2=O)cc1 | n | 8.9µM | n | u | n | 10µM[quencher]
Cc1ccc(/C=C2/C(=O)NC(=O)N(C)C2=O)cc1 | n | u | n | n | n | n
Cc1cc(C)cc(N2C(=O)NC(=O)/C(=C\C=C\c3ccco3)C2=O)c1 | n | 13µM | n | u | n | n
Cn1cc(C(=O)C(=O)N[C@H]2CN3CCC2CC3)c2ccccc21 | x | n | n | n | n | n
CN1C(=O)NC(=O)/C(=C\c2ccc([N+](=O)[O-])o2)C1=O | x | 28µM | n | u | n | n
CCCCN1C(=O)/C(=C/c2ccc(N(C)C)cc2)C(=O)N(Cc2ccco2)C1=O | n | u | 40µM[fluorescent] | n | u | n
Cc1ccc(N2C(=O)NC(=O)/C(=C/C=C/c3ccco3)C2=O)cc1 | u | 14µM | n | u | n | n
CCOP(=S)(NC(C)C)Oc1ccccc1C(=O)OC(C)C (centres undefined) | x | x | n | x | n | x
CC(C)(C)c1ccc(S(=O)(=O)N2CC3CC(C2)c2cccc(=O)n2C3)cc1 (centres undefined) | n | n | n | n | n | n
Cn1c(=O)cc(OCC(=O)N2CCC3(CC2)OCCO3)c2ccccc21 | -95 | n | n | n | n | n
Cn1c(=O)cc(OCCCC(=O)N2CCC3(CC2)OCCO3)c2ccccc21 | u | n | n | n | n | n
CC1=NN(c2ccccc2)C(=O)C1/C=C1\C(=O)NC(=O)N(c2cc(C)cc(C)c2)C1=O (centres undefined) | n | n | n | n | n | n
COC(=O)C[C@]1(C(=O)OC)CN(C#N)N(c2ccc(Cl)cc2)C12c1ccccc1-c1ccccc12 | -100 | 14µM | n | u | n | n
CN1C(=O)NC(=O)/C(=C/c2ccc(C(=O)O)cc2)C1=O | x | x | n | n | n | u
O=C1NC(=O)N(Cc2ccccc2)C(=O)/C1=C\c1ccco1 | x | u | n | n | n | n
O=C1NC(=O)N(Cc2ccc(F)cc2)C(=O)/C1=C\C=C\c1ccco1 | x | x | n | x | n | x
CN(C)S(=O)(=O)c1ccc(C(=O)NCCSc2c(-c3ccccc3)[nH]c3ccccc23)cc1 | x | n | n | n | n | 4µM[quencher]
CCCCC/C=C\C/C=C\C/C=C\C/C=C\CCCC(=O)N[C@H](C)CO | x | n | n | n | u | n
SMILES | PNC inhibitor | Tau fibril ThT | TR SRC2 fluor cs | Tau FP inhib | TRb SRC2 PPI | Tau fluor cs
CCCCNC(=O)n1c(NC(=O)OC)nc2ccccc21 | x | x | n | x | n | x
CN[C@H]1C[C@H]2O[C@@](C)([C@H]1OC)n1c3ccccc3c3c4c(c5c6ccccc6n2c5c31)C(=O)NC4 | -115 | x | n | x | n | x
OC1CCCCC1N1CCC(c2ccccc2)CC1 (centres undefined) | u | n | n | n | n | n
C(CCc1nn[nH]n1)CCc1nn[nH]n1 | u | n | n | n | n | n
CCCN1CCc2cccc3c2C1Cc1ccc(O)c(O)c1-3 (centres undefined) | x | 14µM | n | 32µM | n | 18µM[quencher]
O=C1NC(=O)N(c2ccccc2)C(=O)/C1=C\c1ccc([N+](=O)[O-])s1 | x | x | n | u | n | u
CC(=O)N1N=C(c2cccnc2)CC1c1ccccc1O (centres undefined) | x | n | n | n | n | n
COC(=O)C1=C(N)OC(C)=C(C(C)=O)C12C(=O)N(C)c1ccccc12 (centres undefined) | n | u | n | n | n | n
O=C1NC(=O)N(c2ccccc2)C(=O)/C1=C\C=C\c1ccccc1 | x | 11µM | n | u | n | n
O=C1NC(=O)N(c2ccccc2)C(=O)/C1=C\c1ccc([N+](=O)[O-])o1 | x | 18µM | n | u | n | u
COC(=O)[C@@H]1[C@@H](C(=O)OC)C2(c3ccccc3-c3ccccc32)N(c2ccc(Cl)cc2)N1C#N | n | 25µM | n | u | n | n
O=C(NCCSc1c(-c2ccccc2)[nH]c2ccccc12)c1ccc(S(=O)(=O)N2CCOCC2)cc1 | x | n | n | u | n | 6.3µM[quencher]
CN1C(=O)NC(=O)/C(=C/c2ccc([N+](=O)[O-])o2)C1=O | x | 13µM | n | u | n | n
